In PubChem BioAssay (NCI):
The panel holds about 83,000 compounds, 20% with a hit somewhere; the sample as a whole holds those more often.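 Growth was measured after 48 h exposure to one concentration of compound in 96-well plates. Values under 10 count as active.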 A number with no mark means an inactive call. Calls of active or inactive are those of the source.

How the values were obtained:
Assay in all cases: NCI-60 one-dose screen, 48 h (100 = growth as untreated, 0 = no growth, -100 = all killed)
Conditions in all cases: 10 µM unless noted
SR leukemia = tested on: SR leukemia
RPMI-8226 leukemia = tested on: RPMI-8226 leukemia
OVCAR-8 ovarian = tested on: OVCAR-8 ovarian
OVCAR-5 ovarian = tested on: OVCAR-5 ovarian
OVCAR-4 ovarian = tested on: OVCAR-4 ovarian
SK-OV-3 ovarian = tested on: SK-OV-3 ovarian
IGROV1 ovarian = tested on: IGROV1 ovarian
NCI/ADR-RES ovarian = tested on: NCI/ADR-RES ovarian
HS 578T breast = tested on: HS 578T breast
OVCAR-3 ovarian = tested on: OVCAR-3 ovarian

SMILES | growth (SR leukemia) | growth (RPMI-8226 leukemia) | growth (OVCAR-8 ovarian) | growth (OVCAR-5 ovarian) | growth (OVCAR-4 ovarian) | growth (SK-OV-3 ovarian) | growth (IGROV1 ovarian) | growth (NCI/ADR-RES ovarian) | growth (HS 578T breast) | growth (OVCAR-3 ovarian)
C#CCC1(c2ccc(F)c(F)c2)NS(=O)(=O)c2ccccc21 (centres undefined) | 76% | 109% | 93.9% | 107% | 105% | 96.9% | 94.3% | 103% | – | –
CCn1cc(C(=O)O)c(=O)c2cc(F)c(N3CCN(S(=O)(=O)c4ccc(Cl)cc4Cl)CC3)cc21 | -19.7% (active) | 9.07% (active) | 5.84% (active) | 7.92% (active) | 129% | 1.7% (active) | 7.5% (active) | 9.34% (active) | – | –
Clc1ccc(/C=C/c2nc(N3CCOCC3)c3nc(Cl)c(Cl)cc3n2)cc1 | 98% | 102% | 108% | 110% | 128% | 105% | 117% | 98.5% | – | –
CCC1=C[C@@H]2CN(C1)Cc1c([nH]c3ccccc13)[C@@](C(=O)OC)(c1cc3c(cc1OC)N(C=O)[C@H]1[C@@](O)(C(=O)OC)[C@H](OC(C)=O)[C@]4(CC)[C@@H]5C[C@@H]5CN5CC[C@]31[C@@H]54)C2 | 9.37% (active) | -6.79% (active) | 8.45% (active) | 44.2% | 47% | 5.16% (active) | 30.8% | -28.8% (active) | 26.3% | –
Cc1cccc(NC(=O)c2sc3nc4c(cc3c2N)CCCC4)c1 | 17.3% | 12.7% | 52.1% | 64.9% | 71.7% | 44% | 54.6% | 11.1% | 59.5% | –
CCOC(=O)/C=C\C(=O)NC(N)=O | 97.3% | 98.5% | 104% | 113% | 120% | 95.9% | 104% | 106% | 102% | –
CCC1CCc2nc3sc(C(=O)Nc4ccccc4C)c(N)c3cc2C1 (centres undefined) | 12.8% | 3.92% (active) | 57.3% | 76.5% | 89% | 44.8% | 65.3% | 18.4% | 49.4% | –
CCCCn1c(=O)c(C2CNC(=O)c3ccccc3N2)cc2ccccc21 (centres undefined) | 102% | 109% | 114% | 96.3% | 103% | 97.2% | – | 100% | 94.6% | 99.7%
Oc1ccc(Cl)cc1-c1cc(-c2ccc(Cl)cc2)n[nH]1 | 41.6% | 40.4% | 72.5% | 73.3% | 35% | 79% | 34.5% | 65.1% | 81.5% | –
O=C1C2=C(C(=O)c3c(O)ccc(O)c31)N(c1cccnc1)Cc1ccccc1O2 | -10.1% (active) | -8.47% (active) | 2.92% (active) | -39.6% (active) | -95% (active) | 53.8% | – | 13.4% | 26.1% | -89.5% (active)
O=C(NNC(=S)Nc1ccccc1)c1ccccn1 | 9.67% (active) | 37.6% | 23.2% | 51.3% | 20.1% | 33.5% | 21.2% | 24.7% | 65.8% | –
CCNC(=O)CCCCC(=O)c1c(C)[nH]c(/C=C2\N=C(c3ccc[nH]3)C=C2OC)c1C | 45.6% | 51.6% | -38.3% (active) | 66.3% | -59.4% (active) | 57.7% | – | 15.4% | 54.9% | -77.9% (active)
COc1cccc(NC(=O)Cn2cc3c(=O)oc4ccccc4c3n2)c1 | 110% | 97.9% | 112% | 113% | 92.8% | 113% | 97.1% | 100% | – | –
COc1cccc(NC(=O)c2sc3nc4c(cc3c2N)CCCC4)c1 | 14.3% | -4.6% (active) | 25.8% | 38.6% | 72.1% | 28.7% | 37.1% | -12.1% (active) | 48% | –
CC(=O)Nc1nc(C(=O)N2N=C(C)/C(=C/c3ccccc3)C2=O)cs1 | 90.7% | 102% | 105% | 99.9% | 110% | 97.6% | 101% | 110% | 111% | –
CCCCCc1c(C)[nH]c(/C=c2\[nH]/c(=C3/C=c4ccccc4=N3)cc2OC)c1C | -20.3% (active) | -49.5% (active) | -41.9% (active) | -7.96% (active) | 4.16% (active) | -17.2% (active) | -4.01% (active) | -20.6% (active) | -37.1% (active) | –
COc1ccc(C(=O)/C=C/c2cccc([N+](=O)[O-])c2)c(OC)c1 | 4.78% (active) | -16.8% (active) | 18.2% | 41.9% | 26.6% | 77% | 7% (active) | 11.2% | 74.6% | –
COc1cc(C2C=C(C)N=C3SC=C(C)N32)cc(OC)c1OC (centres undefined) | -6.27% (active) | -26.3% (active) | 9.1% (active) | -45.8% (active) | 12.6% | -5.5% (active) | -49.8% (active) | 19.5% | 2% (active) | –
Cc1cccc2cc(/C=C/C(=O)/C=C/c3ccc(Cl)cc3)c(=O)[nH]c12 | 0.572% (active) | 6.05% (active) | 21.8% | 84.8% | 58% | 91.5% | – | 94.8% | 50.9% | 13.9%
COC1=CC(c2ccc[nH]2)=N/C1=C\c1[nH]c(C)c(C(=O)CCCCC(=O)NCc2ccccc2)c1C | 91% | 65.6% | 31.5% | 47.3% | 50.8% | 83.3% | – | 42% | 72% | -5.91% (active)
Cc1oc2ncnc(Nc3ccccc3)c2c1C(=O)NCCO | 52.2% | 94.8% | 113% | 93.2% | 103% | 100% | – | 102% | 90.5% | 102%
O=S(=O)(c1ccccc1)n1ccc(-c2ccc3c(c2)CCO3)n1 | 73.3% | 62.4% | 84% | 103% | 70.1% | 104% | 75.7% | 76% | 102% | –
O=C(N/N=C/c1c(Cl)cccc1Cl)c1ccccc1Nc1ccnc(C(F)(F)F)c1 | 103% | 89.7% | 64.8% | 97.8% | 63.9% | 76.9% | – | 67.6% | 82.7% | 110%
COc1cc(/C=C/C(=O)c2ccccc2O)ccc1OCCCOc1cc2c(cc1OC)C(=O)N1CCC[C@H]1C=N2 | -13.8% (active) | -21.7% (active) | 18.1% | 0.483% (active) | -2.17% (active) | 33.1% | -65.8% (active) | 19.3% | – | –
O=C(Nc1ccccc1)OCC1OCOC(COC(=O)Nc2ccccc2)C1OC(=O)Nc1ccccc1 (centres undefined) | 18.1% | 40.1% | 32% | 52.5% | -44.6% (active) | 91.5% | 70.8% | 69.8% | 67.7% | –
CCC1CCc2nc3sc(C(=O)Nc4ccccc4F)c(N)c3cc2C1 (centres undefined) | 16.8% | 47.5% | 83.3% | 87.6% | 90.9% | 80.7% | 88.3% | 62.5% | 70% | –
CC(=O)/C=C/c1cc2cc(Cl)ccc2[nH]c1=O | 5.65% (active) | 54.5% | 92.2% | 95.3% | 90.5% | 88.7% | – | 100% | 89.7% | 84.7%
Clc1nc(-c2cccnc2)nc2sc3c(c12)CCCCCC3 | 87.6% | 96.9% | 103% | 102% | 97.1% | 102% | 107% | 106% | – | –
CCC1CCc2nc3sc(C(=O)Nc4cccc(C)c4)c(N)c3cc2C1 (centres undefined) | 11% | 56.5% | 94.2% | 105% | 85% | 96.9% | 95.8% | 76% | 87.7% | –
COc1ccc(/C=C/C(=O)/C=C/c2cc3ccc(Cl)cc3[nH]c2=O)cc1 | -0.34% (active) | 19.9% | 81.4% | 108% | 92.9% | 91% | – | 103% | 90.5% | 75.4%
